Measured values from PubChem BioAssay (NCATS).
Inconclusive results are not listed. The source made the active and inactive calls. Unless noted, calls come from the whole dose curve; as a rule, active = well fitted curve in the direction sought with a large enough effect; inconclusive = small, poorly fitted or top-dose-only effect, or another doubt; inactive = no such curve, though single readings can be large; an effect the other way counts as inactive or inconclusive.

Columns and labels:
[1] = qHTS to identify inhibitors of the type 1 interferon - major histocompatibility complex class I in skeletal muscle: primary screen against the NCATS Pharmaceutical Collection (AID 1347407);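 note: luminescence of HiBiT knocked into endogenous HLA-B as interferon-induced MHC class I level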
How it was run: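 Cells were seeded with 4 ng/ml IFN-beta, incubated 1 h, then dosed with compounds over eight 1:5 steps up to 46 uM final. After 24 h at 37 C, HiBiT lytic reagent was added and luminescence read after 10 min lysis in the dark.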

[2] = target: Protein phosphatase 1D (Homo sapiens) (UniProt O15297); assay: RapidFire Mass Spectrometry qHTS Assay for Modulators of WT P53-Induced Phosphatase 1 (WIP1) (AID 1347424);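 note: amount of dephosphorylated VEPPL-S-QETFS peptide product formed by WIP1; series mostly up to about 63 µM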
Protein phosphatase 1D (Homo sapiens), sequence (O15297 whole entry, looked up): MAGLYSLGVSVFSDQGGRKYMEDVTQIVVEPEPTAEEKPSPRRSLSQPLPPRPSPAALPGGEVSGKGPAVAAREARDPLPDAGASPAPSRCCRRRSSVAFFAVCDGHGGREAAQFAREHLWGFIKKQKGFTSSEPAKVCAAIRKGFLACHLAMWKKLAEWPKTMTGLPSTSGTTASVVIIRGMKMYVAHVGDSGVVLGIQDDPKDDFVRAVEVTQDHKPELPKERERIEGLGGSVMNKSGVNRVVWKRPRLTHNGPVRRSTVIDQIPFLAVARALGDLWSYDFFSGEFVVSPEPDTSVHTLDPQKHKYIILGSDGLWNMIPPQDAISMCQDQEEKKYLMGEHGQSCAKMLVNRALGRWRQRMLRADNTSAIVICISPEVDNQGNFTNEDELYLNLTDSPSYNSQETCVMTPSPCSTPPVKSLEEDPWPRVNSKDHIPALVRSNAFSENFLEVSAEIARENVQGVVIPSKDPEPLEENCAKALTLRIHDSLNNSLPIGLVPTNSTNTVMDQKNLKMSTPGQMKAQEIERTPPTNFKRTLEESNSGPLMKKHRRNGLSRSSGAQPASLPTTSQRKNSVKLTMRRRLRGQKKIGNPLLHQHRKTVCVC
How it was run: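 10 nM WIP1 + cpd, 1 h RT; + 2 uM VEPPL-pS-QETFS, 5 min RT; stop 0.5% formic acid; labelled product standard 1 uM; RapidFire MS. Buffer 50 mM Tris pH 7.5, 30 mM MgCl2, 1 mM TCEP.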

[3] = target: Protein phosphatase 1D (Homo sapiens) (UniProt O15297); assay: Rhodamine-PBP qHTS Assay for Modulators of WT P53-Induced Phosphatase 1 (WIP1) (AID 1347425)
How it was run: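 5 nM WIP1 + 10 uM Rh-PBP, 50 mM Tris pH 7.5, 30 mM MgCl2, 1 mM TCEP, 0.1 mM EGTA, BSA; cpds pinned, 1 hr RT; + 10 uM phosphopeptide; fluorescence 1-min reads x 11 min; delta = f1 - f0.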

[4] = Primary qHTS for Huh7 cytotoxicity: counterscreen for inhibitors of MERS-S pseudotyped particle cell entry (AID 1479147; calls by dose curve)
[5] = Primary qHTS for Vero E6 cytotoxicity: counterscreen for inhibitors of SARS-S pseudo-typed particle cell entry (AID 1479150; calls by dose curve)
[6] = Primary qHTS for inhibitors of La Crosse Virus (LACV) - induced cell death in SH-SY5Y cells (AID 1508616);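 note: top concentration of the series differs between compounds; higher means more rescue of cells from virus-induced death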
How it was run: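 SH-SY5Y cells (6000/well) plated 24 h, then given compounds by pin transfer and LACV at 0.01 MOI for 6 days at 37C. Viability measured by ATPLite luminescence, normalized to infected DMSO and uninfected DMSO.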

[7] = target: Calcium and integrin-binding protein 1 (Homo sapiens) (UniProt Q99828); assay: Primary qHTS for Identification of Calcium Integrin Binding Protein 1 (CIB1) Competitor (AID 1508620);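 note: GST tagged CIB1 binding a fluorescein labelled alphaIIb integrin peptide tracer; top concentration of the series differs between compounds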
Calcium and integrin-binding protein 1 (Homo sapiens), sequence (Q99828 whole entry, looked up): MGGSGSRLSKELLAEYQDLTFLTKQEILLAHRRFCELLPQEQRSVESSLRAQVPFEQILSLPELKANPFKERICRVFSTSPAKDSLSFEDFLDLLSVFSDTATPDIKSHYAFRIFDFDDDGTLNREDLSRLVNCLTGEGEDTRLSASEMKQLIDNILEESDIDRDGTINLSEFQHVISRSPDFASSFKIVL
How it was run: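 CIB1-GST (1 uM final) and compound incubated 15 min at room temperature before adding FITC-alphaIIb peptide tracer (100 nM final). Competition for binding read by fluorescence polarization (ex 480, em 540) after another 15 min at room temperature.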

[8] = Primary qHTS for inhibitors of MERS-S pseudo-typed particle cell entry (AID 1479149; calls by dose curve; note: nearly all actives have a fitted effect of over 60% in size)
[9] = Counterscreen qHTS for small molecule stabilizers of the endoplasmic reticulum resident proteome: GLuc-NoTag assay (AID 1508627);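 note: SH-SY5Y cells given compound then 100 nM thapsigargin to empty ER calcium; series mostly up to about 76 µM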
How it was run: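 Luminescence of Gaussia luciferase secreted into the medium (coelenterazine, 0.07x final, unlysed cells) was the read-out. Human SH-SY5Y neuroblastoma cells constitutively secreting untagged GLuc received compound for 19 h, then 100 nM thapsigargin for 4 h.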

[10] = target: Calcium and integrin-binding protein 1 (Homo sapiens) (UniProt Q99828); assay: Confirmatory qHTS for Identification of Calcium Integrin Binding Protein 1 (CIB1) Competitor (AID 1508617); note: potency is the fitted concentration of half-maximal effect; nearly all actives have a fitted effect of over 65% in size
How it was run: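 Confirmatory qHTS measures displacement of a FITC-alphaIIb peptide (100 nM) from CIB1-GST (1 uM) by fluorescence polarization. Calcium-containing HEPES buffer, pH 7.4; two 15 min room-temperature incubations.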

Measured: Potency

CC(C(O)c1ccccc1)N(C)C/C=C/c1ccccc1 (stereo not given)
not listed: [8] | [9] | [10]
inactive: all other assays above

O=C1CN2CCOC2(c2ccccc2Cl)c2cc(Cl)ccc2N1 (stereo not given)
not listed: [8] | [9] | [10]
inactive: all other assays above

CCN(CC)Cc1nccn1-c1ccc([N+](=O)[O-])cc1C(=O)c1ccccc1Cl
not listed: [9] | [10]
inactive: all other assays above

CCc1ccc(C2CCNCC2)cc1
inactive: [1] | [2] | [3] | [6] | [7]

CCN(CC)C(C)C(=O)c1ccccc1 (stereo not given)
inactive: [1] | [2] | [3] | [6]

CC(=O)OC1(c2ccccc2)CCN(CCc2ccccc2)CC1
inactive: [1] | [2] | [3] | [6] | [7]

CCOC(C(=O)OCCN(C)C)(c1ccccc1)c1ccccc1
inactive: [1] | [2] | [3] | [6] | [7]

ClC1=C(Cl)C2(Cl)C(CBr)CC1(Cl)C2(Cl)Cl (stereo not given)
inactive: [1] | [2] | [3] | [6] | [7]

CC(C)NCC(O)c1ccc(N)c(C#N)c1 (stereo not given)
inactive: [1] | [2] | [3] | [6] | [7]

COc1cc(N)c(Cl)cc1C(=O)NC1CN2CCC1CC2 (stereo not given)
inactive: [1] | [2] | [3] | [6] | [7]

CC(C)C(Br)C(=O)NC(N)=O (stereo not given)
not listed: [9] | [10]
inactive: all other assays above

COc1cc(CC#N)cc(OC)c1OC
inactive: [1] | [2] | [3] | [6] | [7]

CC[C@H]1C[C@H]2[C@@H]3CCC4=CC(=O)CC[C@@H]4[C@H]3CC[C@]2(C)[C@H]1O
not listed: [8] | [9] | [10]
inactive: all other assays above

CCCN(CCC)CCc1c[nH]c2ccccc12
inactive: [1] | [2] | [3] | [6] | [7]

CCC(=O)C(CCN(C)C)(c1ccccc1)c1ccccc1
not listed: [8] | [9] | [10]
inactive: all other assays above

CN1C2CCC(C)(C)C1CC(OC(=O)C(O)(c1cccs1)c1cccs1)C2 (stereo not given)
not listed: [8] | [10]
inactive: all other assays above

CCN(CC)CCOC(=O)C(C)(c1ccccc1)c1ccccc1
inactive: [1] | [2] | [3] | [6] | [7]

Clc1ccc(CO/N=C(\Cn2ccnc2)c2ccc(Cl)cc2Cl)c(Cl)c1
not listed: [8] | [9] | [10]
inactive: all other assays above

O=c1[nH]c2cc(Cl)ccc2n1C1CCNCC1
inactive: [1] | [2] | [3] | [6] | [7]

COc1cc(C[C@@H](C)N)c(OC)cc1Br
inactive: [1] | [2] | [3] | [6] | [7]

CN(C)CCc1c[nH]c2cccc(O)c12
active: [10] 126 µM
inactive: [1] | [2] | [3] | [6]

C=CCOC(Cn1ccnc1)c1ccc(Cl)cc1Cl (stereo not given)
not listed: [8] | [9] | [10]
inactive: all other assays above

CCOC(=O)NC(O)C(Cl)(Cl)Cl (stereo not given)
inactive: [1] | [2] | [3] | [6] | [7]

CN1CCc2cc(Cl)c(O)cc2[C@H]2c3ccccc3CC[C@@H]21
inactive: [1] | [2] | [3] | [6] | [7]

C[C@]12CC[C@H]3[C@@H](CCC4=CC(=O)CC[C@@]43C)[C@@H]1CC[C@@H]2C(=O)O
inactive: [1] | [2] | [3] | [6] | [7]

CN1C[C@@H](NS(=O)(=O)N(C)C)C[C@@H]2c3cccc4c3c(cn4C)C[C@H]21
inactive: [1] | [2] | [3] | [6] | [7]

CC(C)(C)OC(=O)c1ncn2c1[C@@H]1CCCN1C(=O)c1c(Br)cccc1-2
inactive: [1] | [2] | [3] | [6] | [7]

O=C(CCl)c1ccc(Cl)cc1Cl
inactive: [1] | [2] | [3] | [6] | [7]

CC(Cc1ccc2c(c1)OCO2)NO (stereo not given)
inactive: [1] | [2] | [3] | [6] | [7]

CC1Sc2c(C(=O)O)c(=O)c3cc(F)c(N4CCNCC4)cc3n21 (stereo not given)
inactive: [1] | [2] | [3] | [6] | [7]

Oc1c(Br)cc(Br)cc1Br
inactive: [1] | [2] | [3] | [6] | [7]

O=C(O)CCCCCCNC1c2ccccc2CCc2ccccc21
inactive: [1] | [2] | [3] | [6] | [7]
